Test results reported in PubChem BioAssay (Tox21).
Where “and” joins values, the source holds several entries; their conditions need not be identical. Equal values may be shown once. Results filed as inconclusive are left out. A call without a number means that no potency is given here. Some structures have more than one record in an assay (separate samples or runs), and their calls can disagree. Calls of active or inactive are those of the source. Unless noted, the call rests on the fitted dose curve; in most records, active means well fitted curve in the direction sought with a large enough effect in the repeat runs; inconclusive means weak or mixed curves; inactive means no such curve, though single readings can be large; an effect the other way counts as inactive or inconclusive.

Assays:
[1] = qHTS assay to identify small molecule agonists of the TGF-beta/Smad signaling pathway - cell viability counter screen (AID 1346829); further: top concentration of the series differs between compounds; nearly all actives have a fitted effect of over 45% in size
Procedure, shortened: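 In parallel with the Smad reporter read, viability of HEK 293T cells stably carrying SBE-bla is quantified by ATP luminescence following 5 hr compound treatment.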

[2] = qHTS assay to identify small molecule agonists of the TGF-beta/Smad signaling pathway (AID 1346859; active means well fitted activation curve with a large enough effect in the signal ratio in the repeat runs, not every such curve was filed as active; the % refers to the signal ratio; further: series mostly up to about 77 µM)
Procedure, shortened: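 Dual-wavelength fluorescence (460/530 nm emission) quantified beta-lactamase expression under the Smad binding element in HEK 293T cells following 5 hr compound treatment at 37 C.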

[3] = target: Thyrotropin-releasing hormone receptor (Homo sapiens) (UniProt P34981); assay: qHTS assay to identify small molecule antagonists of the thyrotropin-releasing hormone receptor (TRHR) signaling pathway (AID 1346877; active means well fitted inhibition curve with a large enough effect in the repeat runs, not every such curve was filed as active; further: series mostly up to about 51 µM)
Sequence of Thyrotropin-releasing hormone receptor (Homo sapiens) (P34981 whole entry, looked up): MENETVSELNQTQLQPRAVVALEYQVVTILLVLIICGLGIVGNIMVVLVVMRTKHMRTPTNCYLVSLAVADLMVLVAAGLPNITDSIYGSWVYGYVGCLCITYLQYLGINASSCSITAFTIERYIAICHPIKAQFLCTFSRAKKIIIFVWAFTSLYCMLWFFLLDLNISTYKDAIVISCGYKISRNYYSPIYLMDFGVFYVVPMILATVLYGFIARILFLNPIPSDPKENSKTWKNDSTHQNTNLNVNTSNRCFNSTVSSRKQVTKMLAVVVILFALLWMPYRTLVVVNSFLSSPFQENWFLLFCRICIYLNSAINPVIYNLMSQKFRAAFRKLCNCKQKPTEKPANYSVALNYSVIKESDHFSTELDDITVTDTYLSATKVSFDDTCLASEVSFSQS
Procedure, shortened: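 Overnight-plated (18 h, 37 °C) HEK293 cells expressing TRHR were dye-loaded 2 h, treated with compound, then stimulated with TRH at 1 nM final. Fluorescence intensity was captured every second for 3 min.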

[4] = target: Thyrotropin-releasing hormone receptor (Homo sapiens) (UniProt P34981); assay: qHTS assay to identify small molecule agonists of the thyrotropin-releasing hormone receptor (TRHR) signaling pathway (AID 1346891; calls by dose curve; further: potency means the concentration at half of the fitted maximal effect;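 on activation: HEK293 cells expressing TRHR with calcium dye readout; series mostly up to about 58 µM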)
Procedure, shortened: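 Kinetic fluorescence (3 min, 1 s intervals) reported intracellular calcium after compound transfer onto TRHR-Hek293 cells pre-loaded with dye for 2 h at 37 °C.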

[5] = Human pregnane X receptor (PXR) small molecule agonists, qHTS cell viability counter screen (AID 1346977); further: nearly all actives have a fitted effect of over 50% in size
Procedure, shortened: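 HepG2 cells stably carrying the PXR-Luc reporter are cultured with 5% charcoal-stripped FBS and treated with compounds for 24hr. CellTiter-Fluor is added at 23hr and fluorescence is read after 1hr.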

[6] = Caspase-3/7 induction in HepG2 cells by small molecules, qHTS assay (AID 1346978); further: nearly all actives have a fitted effect of over 15% in size
Procedure, shortened: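 Caspase-3/7 induction was measured by Caspase-Glo 3/7 luminescence (30 min, room temperature) after a 17 hr compound exposure of wild-type HepG2 cells seeded at 2,000 per well and pre-incubated 5 hr.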

[7] = Caspase-3/7 induction in CHO-K1 cells by small molecules, qHTS cell viability counter screen (AID 1346979); further: nearly all actives have a fitted effect of over 35% in size
Procedure, shortened: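 Seeding: 1,500 CHO-K1 cells/well. Rest: 5hr, 37C. Treatment: compounds in DMSO, 16hr. Read: CellTiter-Fluor, 1hr, fluorescence.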

[8] = Caspase-3/7 induction in CHO-K1 cells by small molecules, qHTS assay (AID 1346980); further: nearly all actives have a fitted effect of over 15% in size
Procedure, shortened: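 Luminescent Caspase-Glo 3/7 read (30min, room temperature) quantified apoptosis induction. Cells were wild-type CHO-K1, treated with compound for 17hr at 37 C and 5% CO2.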

[9] = Caspase-3/7 induction in HepG2 cells by small molecules, qHTS cell viability counter screen (AID 1346981); further: series mostly up to about 92 µM; nearly all actives have a fitted effect of over 30% in size
Procedure, shortened: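 Treatment of HepG2 cells with DMSO-delivered compounds ran 16 hr at 37 C following a 5-hr pre-incubation of 2,000 cells/well. CellTiter-Fluor fluorescence, read after 1 hr, served as the viability measure in a qHTS format.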

[10] = target: Nuclear receptor subfamily 1 group I member 2 (Homo sapiens) (UniProt O75469); assay: Human pregnane X receptor (PXR) small molecule agonists, qHTS assay (AID 1346982); further: nearly all actives have a fitted effect of over 35% in size; further: potency means the concentration at half of the fitted maximal effect
Sequence of Nuclear receptor subfamily 1 group I member 2 (Homo sapiens) (O75469 whole entry, looked up): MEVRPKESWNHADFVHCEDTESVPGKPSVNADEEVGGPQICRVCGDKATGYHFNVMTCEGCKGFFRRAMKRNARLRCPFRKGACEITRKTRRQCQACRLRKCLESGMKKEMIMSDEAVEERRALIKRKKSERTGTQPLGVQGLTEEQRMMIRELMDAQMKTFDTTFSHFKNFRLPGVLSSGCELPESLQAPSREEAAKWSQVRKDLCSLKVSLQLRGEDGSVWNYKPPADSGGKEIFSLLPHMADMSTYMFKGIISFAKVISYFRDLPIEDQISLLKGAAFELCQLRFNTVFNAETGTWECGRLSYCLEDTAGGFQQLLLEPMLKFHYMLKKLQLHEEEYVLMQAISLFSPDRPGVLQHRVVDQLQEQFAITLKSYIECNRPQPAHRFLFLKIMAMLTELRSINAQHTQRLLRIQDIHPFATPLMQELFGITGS
Procedure, shortened: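 Stable HepG2 line reporting PXR-mediated CYP3A4 expression via luciferase. Treatment: 24 hr with compounds in DMSO at 37 C. Detection: ONE-Glo luminescence.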

[11] = target: Acetylcholinesterase (Homo sapiens) (UniProt P22303); assay: Acetylcholinesterase (AChE) small molecule antagonists: colormetric cell-based qHTS assay (AID 1347395; calls by dose curve; further: nearly all actives have a fitted effect of over 30% in size; further: potency means the concentration at half of the fitted maximal effect)
Sequence of Acetylcholinesterase (Homo sapiens) (P22303 whole entry, looked up): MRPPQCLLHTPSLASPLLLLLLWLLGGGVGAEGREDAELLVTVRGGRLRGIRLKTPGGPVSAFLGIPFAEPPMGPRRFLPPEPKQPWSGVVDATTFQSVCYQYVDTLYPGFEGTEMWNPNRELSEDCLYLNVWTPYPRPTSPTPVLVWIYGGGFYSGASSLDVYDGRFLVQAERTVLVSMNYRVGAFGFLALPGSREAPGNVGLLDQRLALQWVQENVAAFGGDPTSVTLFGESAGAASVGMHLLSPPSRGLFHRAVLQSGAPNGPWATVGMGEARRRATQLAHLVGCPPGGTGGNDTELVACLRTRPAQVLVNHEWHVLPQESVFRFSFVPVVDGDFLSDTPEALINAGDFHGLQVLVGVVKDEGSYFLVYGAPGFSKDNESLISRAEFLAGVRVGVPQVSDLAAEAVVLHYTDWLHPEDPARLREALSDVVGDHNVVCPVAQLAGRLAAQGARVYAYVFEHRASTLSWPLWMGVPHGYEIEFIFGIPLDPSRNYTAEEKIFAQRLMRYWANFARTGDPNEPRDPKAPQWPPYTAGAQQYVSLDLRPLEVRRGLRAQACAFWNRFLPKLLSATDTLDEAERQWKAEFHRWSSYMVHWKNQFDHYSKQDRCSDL
Procedure, shortened: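 Quantitative HTS in attached SH-SY5Y cells: 30 min compound exposure, then 90 min with acetylthiocholine and DTNB at 37 C; colour from thiocholine reports AChE activity.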

[12] = target: Acetylcholinesterase (Homo sapiens) (UniProt P22303); assay: Acetylcholinesterase (AChE) small molecule antagonists: enzyme-based qHTS assay (AID 1347397; calls by dose curve; further: nearly all actives have a fitted effect of over 55% in size; further: potency means the concentration at half of the fitted maximal effect); settings: Potency: AChE enzyme activity inhibition
Procedure, shortened: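 Colorimetric DTNB readout of acetylthiocholine hydrolysis, 10 min at room temperature, after 30 min room-temperature exposure of 50 mU/mL recombinant human enzyme to compound; DMSO vehicle control.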

[13] = target: Acetylcholinesterase (Homo sapiens) (UniProt P22303); assay: Acetylcholinesterase (AChE) small molecule antagonists: fluorescence cell-based qHTS assay (AID 1347398; calls by dose curve; further: nearly all actives have a fitted effect of over 50% in size; further: potency means the concentration at half of the fitted maximal effect); settings: Potency: AChE activity
Procedure, shortened: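 Cellular AChE activity read as thiocholine from acetylthiocholine hydrolysis, detected by Thiolite Green fluorescence at 490/520 nm after 40 min at room temperature. Compounds were pre-incubated 30 min at 37 C on adherent SH-SY5Y cells.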

[14] = target: Acetylcholinesterase (Homo sapiens) (UniProt P22303); assay: Acetylcholinesterase (AChE) small molecule antagonists: enzyme-based qHTS assay with human liver microsomes (AID 1347399; calls by dose curve; further: nearly all actives have a fitted effect of over 60% in size; further: potency means the concentration at half of the fitted maximal effect); settings: Potency: qHTS inhibition
Procedure, shortened: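 Recombinant human AChE (50 mU/mL in the enzyme mix) and human liver microsomes (0.25 mg/mL final) were preincubated with compound and NADPH (0.25 mg/mL final) for 30 min at 37 C. Acetylthiocholine/DTNB was then added; thiocholine was read colorimetrically after 10 min at room temperature.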

[15] = target: Cytochrome P450 2D6 (Homo sapiens) (UniProt P10635); assay: Cytochrome P450 Family 2 Subfamily D Member 6 (CYP2D6) small molecule antagonists: luciferase reporter qHTS assay (AID 1671196); further: nearly all actives have a fitted effect of over 50% in size; further: potency means the concentration at half of the fitted maximal effect
Sequence of Cytochrome P450 2D6 (Homo sapiens) (P10635 whole entry, looked up): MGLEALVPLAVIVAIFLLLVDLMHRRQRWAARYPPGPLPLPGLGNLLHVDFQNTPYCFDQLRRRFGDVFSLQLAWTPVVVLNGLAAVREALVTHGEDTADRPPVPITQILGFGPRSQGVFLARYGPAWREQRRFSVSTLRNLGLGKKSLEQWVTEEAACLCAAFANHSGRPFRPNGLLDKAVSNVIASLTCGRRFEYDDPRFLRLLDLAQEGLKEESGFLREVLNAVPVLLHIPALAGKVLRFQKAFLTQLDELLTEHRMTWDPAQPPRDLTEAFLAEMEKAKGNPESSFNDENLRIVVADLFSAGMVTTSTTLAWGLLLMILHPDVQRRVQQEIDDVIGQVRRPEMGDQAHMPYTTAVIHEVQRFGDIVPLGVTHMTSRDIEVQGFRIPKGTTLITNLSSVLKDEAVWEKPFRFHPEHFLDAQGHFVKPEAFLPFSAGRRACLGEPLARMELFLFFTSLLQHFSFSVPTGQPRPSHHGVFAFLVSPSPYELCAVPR
Procedure, shortened: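 Chemicals tested for interference with CYP2D6 activity; proluciferin substrate, NADPH regeneration, 1 h at room temperature, luminescent detection.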

[16] = target: Cytochrome P450 2C19 (Homo sapiens) (UniProt P33261); assay: Cytochrome P450 Family 2 Subfamily C Member 19 (CYP2C19) small molecule antagonists: luciferase reporter qHTS assay (AID 1671197); further: nearly all actives have a fitted effect of over 65% in size; further: potency means the concentration at half of the fitted maximal effect
Sequence of Cytochrome P450 2C19 (Homo sapiens) (P33261 whole entry, looked up): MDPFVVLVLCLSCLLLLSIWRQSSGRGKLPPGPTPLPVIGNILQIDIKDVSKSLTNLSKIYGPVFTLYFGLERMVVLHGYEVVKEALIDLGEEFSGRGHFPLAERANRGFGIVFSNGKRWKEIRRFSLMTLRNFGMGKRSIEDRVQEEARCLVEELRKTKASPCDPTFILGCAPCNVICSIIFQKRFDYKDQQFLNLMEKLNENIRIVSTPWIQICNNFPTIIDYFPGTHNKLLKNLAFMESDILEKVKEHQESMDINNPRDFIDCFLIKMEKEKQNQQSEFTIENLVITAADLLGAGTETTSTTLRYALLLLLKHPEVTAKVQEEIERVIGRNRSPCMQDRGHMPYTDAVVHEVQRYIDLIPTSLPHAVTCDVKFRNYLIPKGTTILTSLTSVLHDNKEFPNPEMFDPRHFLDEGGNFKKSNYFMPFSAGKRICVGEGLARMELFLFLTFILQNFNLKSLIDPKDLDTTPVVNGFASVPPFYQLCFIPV
Procedure, shortened: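 Compounds were tested on CYP2C19 activity via proluciferin conversion to luciferin. The 37C, 1 h reaction followed NADPH addition; detection reagent stopped it.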

[17] = target: Nuclear receptor subfamily 1 group I member 2 (Rattus norvegicus) (UniProt Q9R1A7); assay: Rat pregnane X receptor (rPXR) activation by small molecules, qHTS assay (AID 1346983); settings: rPXR luciferase reporter cells, One-Glo luminescence, 24 h; stronger effect = higher value; further: nearly all actives have a fitted effect of over 20% in size
Sequence of Nuclear receptor subfamily 1 group I member 2 (Rattus norvegicus) (Q9R1A7 whole entry, looked up): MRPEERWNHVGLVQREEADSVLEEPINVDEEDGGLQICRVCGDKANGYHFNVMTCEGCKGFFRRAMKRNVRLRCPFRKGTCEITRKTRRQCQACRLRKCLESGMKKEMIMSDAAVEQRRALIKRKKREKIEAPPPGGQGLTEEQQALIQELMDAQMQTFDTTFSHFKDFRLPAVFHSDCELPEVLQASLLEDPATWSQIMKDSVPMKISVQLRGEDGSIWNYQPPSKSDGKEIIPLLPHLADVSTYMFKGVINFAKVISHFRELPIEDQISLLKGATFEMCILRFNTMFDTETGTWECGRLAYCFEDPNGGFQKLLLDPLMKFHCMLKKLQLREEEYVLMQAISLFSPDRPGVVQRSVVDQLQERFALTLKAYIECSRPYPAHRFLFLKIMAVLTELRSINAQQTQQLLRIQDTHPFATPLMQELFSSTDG
Procedure, shortened: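 Luminescent readout (One-Glo luciferase, 30 min room temperature) followed 24 hr compound treatment at 37 C of rPXR cells plated 2,000 per well and preincubated 5hr; qHTS format with compounds delivered in DMSO.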

[18] = target: Nuclear receptor subfamily 1 group I member 2 (Homo sapiens) (UniProt O75469); assay: CYP3A4 induction through human pregnane X receptor (PXR) by small molecules, qHTS assay (AID 1346984); further: nearly all actives have a fitted effect of over 40% in size
Procedure, shortened: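 After 24 h at 37C with compound, DPX-2 cells (HepG2, co-transfected PXR response element and CYP3A4 promoter-luciferase) got 3uM final P450-Glo Luciferin-IPA for 3 h; One-Glo luminescence followed.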

[19] = target: Nuclear receptor subfamily 1 group I member 2 (Homo sapiens) (UniProt O75469); assay: Human pregnane X receptor (PXR) activation by small molecules, qHTS assay (AID 1346985); further: nearly all actives have a fitted effect of over 40% in size
Procedure, shortened: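 DPX-2 cells (HepG2 co-transfected with a PXR response element and a CYP3A4-promoter luciferase construct) were seeded at 2,000 per well, rested 5 hr at 37C, then exposed to DMSO-dissolved compounds for 24 hr. Activation was read as luciferase luminescence.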

[20] = target: Cytochrome P450 2C9 (Homo sapiens) (UniProt P11712); assay: Cytochrome P450 Family 2 Subfamily C Member 9 (CYP2C9) small molecule antagonists: luciferase reporter qHTS assay (AID 1671198); further: series mostly up to about 120 µM; nearly all actives have a fitted effect of over 50% in size
Sequence of Cytochrome P450 2C9 (Homo sapiens) (P11712 whole entry, looked up): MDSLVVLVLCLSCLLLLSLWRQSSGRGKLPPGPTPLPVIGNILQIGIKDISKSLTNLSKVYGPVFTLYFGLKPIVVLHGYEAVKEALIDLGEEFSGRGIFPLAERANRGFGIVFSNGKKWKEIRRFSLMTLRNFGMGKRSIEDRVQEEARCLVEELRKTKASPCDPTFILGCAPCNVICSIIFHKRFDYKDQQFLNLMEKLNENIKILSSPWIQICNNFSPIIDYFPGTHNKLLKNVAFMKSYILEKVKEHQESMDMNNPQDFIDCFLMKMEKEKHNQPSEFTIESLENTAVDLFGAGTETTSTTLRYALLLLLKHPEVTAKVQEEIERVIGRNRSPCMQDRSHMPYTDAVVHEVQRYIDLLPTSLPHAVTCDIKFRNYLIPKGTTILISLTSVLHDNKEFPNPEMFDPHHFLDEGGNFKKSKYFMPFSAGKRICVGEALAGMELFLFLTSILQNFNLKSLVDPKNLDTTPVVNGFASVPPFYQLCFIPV
Procedure, shortened: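 Enzyme-substrate mix preincubated with compound 10 min at room temperature; reaction started with NADPH regeneration solution, 1 h 37C. Luminescent luciferin product read after 20 min detection reagent.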

SMILES	outcome [1]	Potency [2]	outcome [3]	Potency [4]	Potency [5]	outcome [6]	Potency [7]	outcome [8]	Potency [9]	Potency [10]	Potency [11]	Potency [12]	Potency [13]	Potency [14]	Potency [15]	Potency [16]	max activation [17]	outcome [18]	Potency [19]	Potency [20]
CC(=O)C=C(C)C	inactive	inactive	inactive	inactive	inactive	inactive	inactive	inactive	inactive	inactive	inactive	inactive	inactive	inactive	inactive	inactive	–	–	–	–
CCNc1nc(NC(C)C)nc(SC)n1	inactive	inactive	inactive	inactive	inactive	inactive	inactive	inactive	inactive	54.8 µM (active) and 24.3 µM (active)	inactive	inactive	inactive	inactive	inactive	–	–	–	–	–
CCOP(=S)(OCC)Oc1cnc2ccccc2n1	inactive	inactive	inactive	inactive	inactive	inactive	inactive	inactive	inactive	inactive and 30.6 µM (active)	inactive and 35.6 µM (active)	inactive	inactive and 35.6 µM (active)	inactive and 1 µM (active)	–	inactive and 448 nM (active)	–	–	–	–
O=c1[nH]c(=O)[nH]c(=O)[nH]1	inactive	inactive	inactive	inactive	inactive	inactive	inactive	inactive	inactive	inactive	inactive	inactive	inactive	inactive	63.2 µM (active) and inactive	inactive	–	–	–	–
c1ccc(-c2ccccc2)cc1	inactive	inactive	inactive	inactive	inactive	inactive	inactive	inactive	inactive	inactive	inactive	inactive	inactive	inactive	inactive	inactive	–	–	–	–
C#CCN(C)[C@H](C)Cc1ccccc1	inactive	inactive	inactive	inactive	inactive	inactive	inactive	inactive	inactive	inactive	inactive	inactive	inactive	inactive	–	–	-1.33% (inactive)	inactive	inactive	inactive
Nc1ccccc1C(=O)O	inactive	inactive	inactive	inactive	inactive	inactive	inactive	inactive	inactive	inactive	inactive	inactive	inactive	inactive	63.6 µM (active) and inactive	inactive	-2.88% (inactive)	inactive	inactive	inactive
C1CN2CCN1CC2	inactive	inactive	inactive	inactive and 34.7 µM (active)	inactive	inactive	inactive	inactive	inactive	inactive	inactive	–	inactive	inactive	inactive	inactive	–	–	–	–
[O-][Cl+2]([O-])O	inactive	inactive	inactive	inactive	inactive	inactive	inactive	inactive	inactive	inactive	inactive	inactive	inactive	inactive	inactive	inactive	–	–	–	inactive
O=[N+]([O-])c1ccc(Oc2ccc(Cl)cc2Cl)cc1	inactive	inactive	inactive	inactive	inactive	inactive	inactive	inactive	inactive	54.8 µM (active) and inactive	63.6 µM (active) and inactive	–	inactive	inactive	22.6 µM (active)	5.67 µM (active) and 5.64 µM (active)	–	–	–	–
CNC(=O)Oc1ccccc1OC(C)C	inactive	inactive	inactive	inactive	inactive	inactive	inactive	inactive	inactive	inactive	2 µM (active) and 2.24 µM (active)	3.18 µM (active) and 3.17 µM (active)	798 nM (active) and 1.59 µM (active)	22.5 µM (active) and 22.4 µM (active)	inactive	inactive	–	–	–	–
CC(Br)C(=O)O (stereo not given)	inactive	inactive	inactive	inactive	inactive	inactive	inactive	inactive	inactive	inactive	inactive	inactive	inactive	inactive	–	45.3 µM (active)	–	–	–	–
O=S(=O)(c1ccc(O)cc1)c1ccc(O)cc1	inactive	inactive	inactive	inactive	inactive	inactive	inactive	inactive	inactive	inactive	inactive	inactive	inactive	inactive	–	17.9 µM (active) and 22.4 µM (active)	–	–	–	–
CC(C)OC(=O)Nc1ccccc1	inactive	inactive	inactive	inactive	inactive	inactive	inactive	inactive	inactive	38.6 µM (active)	inactive	inactive	inactive	inactive	–	40 µM (active)	–	–	–	–
CC(C)(C)OOC(C)(C)C	inactive	inactive	inactive	inactive	inactive	inactive	inactive	inactive	inactive	inactive	inactive	inactive	inactive	inactive	inactive	inactive	–	–	–	–
